From the supplement of paper PMC10681739

Biological target: T1, ETS1 (UniProt P14921)
T1 sequence: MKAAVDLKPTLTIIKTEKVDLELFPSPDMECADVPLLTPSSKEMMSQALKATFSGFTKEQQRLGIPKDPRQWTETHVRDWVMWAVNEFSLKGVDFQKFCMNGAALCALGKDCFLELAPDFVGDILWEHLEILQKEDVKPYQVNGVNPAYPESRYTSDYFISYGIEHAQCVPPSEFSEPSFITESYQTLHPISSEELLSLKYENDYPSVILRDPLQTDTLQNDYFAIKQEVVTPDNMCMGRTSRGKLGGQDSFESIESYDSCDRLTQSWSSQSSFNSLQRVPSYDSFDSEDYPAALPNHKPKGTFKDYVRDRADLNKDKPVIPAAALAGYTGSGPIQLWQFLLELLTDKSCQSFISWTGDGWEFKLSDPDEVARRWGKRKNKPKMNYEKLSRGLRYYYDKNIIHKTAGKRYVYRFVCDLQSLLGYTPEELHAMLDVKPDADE
Experiment: ETS1 binding intensity (PBM fluorescence), ETS1 alone (arbitrary fluorescence units); higher = stronger binding
Conditions: ETS1 concentration 1 nM; RUNX1 concentration 0 nM
Experimental: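 Cooperative genomic-context PBM: 36-bp genomic probes with neighbouring ETS1 and RUNX1 sites, double-stranded on Agilent 4x180k arrays. Full-length recombinant human ETS1 (1 nM) was incubated alone or with RUNX1 (25 nM) and detected with anti-ETS1 antibody plus Alexa488 secondary. Value is the median fluorescence intensity over 4 replicate spots; the ETS1+RUNX1 data were normalised to the ETS1-only data using probes without RUNX1 sites. The 36-bp variable region sits on the array probe with constant linker/primer flanks that are not printed.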

| Sequence | ETS1 binding intensity |
| --- | --- |
| GGGCTATTGTTTCCTCCCCCATGTGACCACAGCCTC | 418 |
| TTCAACAGGATGTGGGAACTTGACTCTCGCCGCAAA | 3560 |
| TGCGCCAGCCTTCCTGTCGTGGTCACCGGTGGCAGC | 446 |
| ACCCACCCGGAAGTCCTCCTGGCCCACAAGCTCCGC | 2360 |
| CGAGGGAGCCGGAAAGATGGTGGTTACCAGATCTGC | 608 |
| GCACCACCGGAAGTAGGGCTCAACCACCGCTCATTT | 10300 |
| CTGTTTCCGAGTAAAGTAGGGTGTGTGGGTCACATG | 456 |
| AAATACCAGCCCACTTCCTGTGGCTTTGATCTGCAG | 2090 |
| TGGGATTCTCACTTCCGATCAGCGGTCCTGAACCCG | 707 |
| ACGTACGGGATGTGGGAGGTTTGTTTTGACCACACC | 492 |
| AAGTTCTTCCGGGTCTGCAGTCTGTGGTGTGTTTGC | 478 |
| AGACGGGACCGGAAGCCGGGCCGCAGGCGGCCGGGC | 5400 |
| AGGGCATAAACAGGATGTGGTGTTGGATGAAACCTT | 5290 |
| TTTCCTCGGATTCCCGGATGTGGGTGAGTTCATTTG | 5690 |
| GGAGGCGGAAGTGGAGGTTGTTGTGGCTCCGAGGGC | 1940 |
| GAACCTGGGAGGCGGAAGTTGCGGTTAGCCGAGATC | 6030 |
| AGCTCCAGGAAGAGGGCCTGAAAACCAAACGGGGGA | 408 |
| CAGCTTCCGGGCTAATTAGCAGTCGCGGTGTGCCGC | 413 |
| GCTGCGCAGAGGAAACCAGGCTTGTTGGTTTTCATG | 432 |
| GAACCCCAAGTTCCGGCTGGCACTGCGGCGGAGCCT | 452 |

| Sequence | ETS1 binding intensity |
| --- | --- |
| CTTATCTTCTTCCTGTGAGCTGTGTGTGGGTGGCTC | 489 |
| ACGAGGTTGGCCTCATCCGGTGGTTTTCGCAGCACG | 1290 |
| GCCGGGCACTTCCTGTGGAGGCCGCAGCGGGTGCGC | 1330 |
| TGCACCCGCCACTTCCGCATCGAACCGCCGCTTCAA | 1100 |
| CCATTCACGGGCTTCCGCGGTGTCCCCACCCCCTAA | 724 |
| TATTGTGTACTTCCCCTTCATGTTGTGGTTGGCTTT | 449 |
| ACTGAAAACAGCACAGGATGTGGTCTGCCAGGTGCC | 4270 |
| TCGGAGACGGCGAAAGGAAACCGCAAGGAGGCCACC | 642 |
| CTCTCACTTCCCGTGTGAGAAAAACCACAGAAAAGC | 651 |
| CGTTATTTCCGGGGCTGGGTTAACGCAGCGGTTCCA | 631 |
| TCTGGGGGAGGGGAAGGATGTGGTTTGCAGAGCGGA | 873 |
| CGCCGCTCAACTTCCGGCAACCACAGCTCTCTCTGA | 1830 |
| CTGCTTCGGCCCGGCTTCCGCCCACAGTCAACTGCC | 825 |
| GGCCGGGGGCAGGAAGCTGCGGCGCTGGCTCCCCCC | 2510 |
| CTCTTCTCAGGAAGGGGCTGTGGGATGTAGGATTCC | 638 |
| TGACGGCAGGCAGGATGTGGTGAGACAAATCCACTC | 4070 |
| CCTCCCGACCGGAAGCCCCGCCACAGAGCGGGTTGT | 6240 |
| TTCAACAAGGTTTTCCTGTGGTTACCCCATGCTTTG | 364 |
| TCGTGAAAAAGGAAGTGGATAAAGTGGTTACGGCAA | 2040 |
| TCTAAATCACTTCCTGTTACAGAAACCACAGGCCTG | 4300 |
